tim10-1 inh: tim10-1 yeast growth inhibition; S. cerevisiae tim10-1 ts strain growth, BacTiter-Glo, 24 h; inhibition, % at 20 µM; 2.2% of 330,000 active;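 active = inhibition of at least 40%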;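 also: mutant grown at 25 °C; 0% = DMSO wells with yeast and 100% = wells holding no yeast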
TIM10 inh: inhibits growth of TIM10 yeast strain; S. cerevisiae TIM10 strain growth, BacTiter-Glo luminescence, 24 h; inhibition, % at 10 µM; 1.4% of 330,000 active;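 active = inhibition of 40% or more at the single tested concentration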;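 also: wild-type TIM10 isogenic control strain grown at permissive 25 °C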
tim23-1 inh: tim23-1 yeast growth inhibition; S. cerevisiae tim23-1 growth, BacTiter-Glo luminescence, 24 h; inhibition, % at 20 µM; 1.3% of 330,000 active; AID 463212;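 active = growth inhibition of the mutant yeast at or above 50%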;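 also: temperature-sensitive mutant grown at 25 °C; plate controls were DMSO-treated mutant yeast for no effect and medium wells lacking yeast for full effect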
NALP1 inh: blocks the NALP1 inflammasome reconstituted in yeast; S. cerevisiae NALP1/ASC/caspase-1 growth, X-gal OD620, 72 h; inhibition, % at 10 µM; 0.61% of 280,000 active; in the data active = inhibition mostly above about 24%, no sharp cut-off; inactive = mostly below about 32%
NALP3 yeast inh: inhibitors of NALP3 inflammasome in yeast. Yeast reconstituted NLRP3/ASC/caspase-1, beta-gal luminescence, 24 h. inhibition, % at 10 µM. 0.39% of 330,000 active;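 active = inhibition of 50% or more; inactive = inhibition below 50%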;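 also: plate controls were induced DMSO wells for no effect and uninduced yeast grown without galactose for full effect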
PfHsp90 yeast 2: inhibits growth of yeast expressing Plasmodium falciparum Hsp90; S. cerevisiae expressing PfHsp90, BacTiter-Glo ATP, 48 h; yeast lacking PDR1 and PDR3 efflux regulators; inhibition, % at 9.4 µM; 0.32% of 310,000 active;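 active = every replicate shows inhibition above about 80%, whatever the replicate mean, limit read from the data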;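 also: 0% = DMSO neutral controls and 100% = 20 µM radicicol positive controls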
tim10-1 confirm: tim10-1 yeast growth inhibition, confirmed; shares compounds with tim10-1 inh; S. cerevisiae tim10-1 ts strain growth, BacTiter-Glo, 24 h; inhibition, % at 20 µM; 56% of 7,400 active;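 active = inhibition of yeast growth at or above a set limit in either of two repeat tests at 20 µM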;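 also: tim10-1 mutant grown at permissive 25 °C to find synthetic lethal compounds; 0% = DMSO yeast wells and 100% = medium wells without yeast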
Starred values were filed as active, the others as inactive. Hits are enriched below; roughly 4.2% of the tested compounds scored in any of these assays.

`S=c1[nH]c2cc(-c3ccccc3)ccc2o1` gave tim10-1 inh 42.9*, TIM10 inh 31.0, tim23-1 inh 48.2, NALP1 inh -25.9, NALP3 yeast inh 15.5, PfHsp90 yeast 2 -78.7 and tim10-1 confirm 28.0.
CCN(CC)C(=O)CSc1nnc(-c2cc(-c3ccc(Cl)cc3)nc3ccccc23)o1 was read as tim10-1 inh 4.5, TIM10 inh 0.2, tim23-1 inh 17.9, NALP1 inh 12.2, NALP3 yeast inh 13.5 and PfHsp90 yeast 2 13.3.
For CN(CC(=O)Nc1ccc(S(=O)(=O)N2CCCC2)cc1)Cc1ccc(Cl)cc1Cl the results were tim10-1 inh 46.2*, TIM10 inh 3.0, tim23-1 inh 32.9, NALP1 inh 36.2, NALP3 yeast inh -4.5, PfHsp90 yeast 2 7.4 and tim10-1 confirm 22.0.
COc1ccccc1N1CCN(C(=O)c2oc3ccc(F)cc3c2C)CC1 was read as tim10-1 inh 42.0*, TIM10 inh 24.3, tim23-1 inh 43.9, NALP1 inh 30.3, NALP3 yeast inh 12.2, PfHsp90 yeast 2 -31.5 and tim10-1 confirm 28.7.
COc1ccc(C(=O)c2sc3nc(-c4ccccc4)ccc3c2N)cc1 was read as tim10-1 inh 45.4*, TIM10 inh 4.6, tim23-1 inh 20.2, NALP1 inh 40.3, NALP3 yeast inh 14.0, PfHsp90 yeast 2 -6.7 and tim10-1 confirm 19.1.
Cc1cc(C)c(N=Cc2c(O)n(-c3nccs3)c(=O)c3ccccc23)c(C)c1 was read as tim10-1 inh 40.8*, TIM10 inh 36.3, tim23-1 inh 42.3, NALP1 inh 12.6, NALP3 yeast inh 28.4, PfHsp90 yeast 2 -22.2 and tim10-1 confirm 32.2*.
For O=C(CN1CCN(S(=O)(=O)c2ccc(Br)cc2)CC1)N/N=C/c1ccc(Br)s1 the results were tim10-1 inh 43.6*, TIM10 inh 24.0, tim23-1 inh 43.0, NALP1 inh -9.9, NALP3 yeast inh 14.7, PfHsp90 yeast 2 8.6 and tim10-1 confirm 36.0*.
Screening Cc1cc(Cl)n2nc(C)c(-c3ccc(Cl)cc3)c2n1 returned tim10-1 inh 34.8, TIM10 inh 13.5, tim23-1 inh 25.1, NALP1 inh -19.2, NALP3 yeast inh 6.0 and PfHsp90 yeast 2 2.4.
For CCCCOP(=O)(c1ccc(N(C)C)cc1)C(O)c1ccc(OC)cc1 (stereo not given) the results were tim10-1 inh 19.8, TIM10 inh 6.5, tim23-1 inh 23.0, NALP1 inh 1.4, NALP3 yeast inh -6.9 and PfHsp90 yeast 2 4.3.
For N#Cc1c2n(c(=S)n(-c3ccc(F)cc3)c1=O)CCCCC2 the results were tim10-1 inh 23.6, TIM10 inh -0.3, tim23-1 inh 0.0, NALP1 inh 12.6, NALP3 yeast inh -0.5 and PfHsp90 yeast 2 2.9.
Screening N/C(=N\OC(=O)c1cc(Cl)ccc1Cl)c1ccncc1 returned tim10-1 inh 26.6, TIM10 inh 9.3, tim23-1 inh 14.2, NALP1 inh -0.1, NALP3 yeast inh -13.8 and PfHsp90 yeast 2 -7.5.
COCCNC(=S)N/N=C(\C)c1cc2ccccc2o1 was read as tim10-1 inh 41.5*, TIM10 inh 35.5, tim23-1 inh 35.6, NALP1 inh 16.6, NALP3 yeast inh 13.8, PfHsp90 yeast 2 -17.0 and tim10-1 confirm 15.5.
`C=CCN1CC(c2nc3ccccc3n2Cc2cccc3ccccc23)CC1=O` (stereo not given) gave tim10-1 inh 45.0*, TIM10 inh 30.0, tim23-1 inh 27.2, NALP1 inh 30.7, NALP3 yeast inh 2.9, PfHsp90 yeast 2 13.7 and tim10-1 confirm 15.0.
For CN(C(=O)c1ccc(NC(=O)C2CCCN(C(=O)OC(C)(C)C)C2)cc1)C1CCC1 (stereo not given) the results were tim10-1 inh -2.6, TIM10 inh 2.2, tim23-1 inh 5.0, NALP3 yeast inh -6.5 and PfHsp90 yeast 2 -1.9.
`COc1ccc(OC2CCN(S(=O)(=O)c3ccc(OC)cc3)CC2)cc1` gave tim10-1 inh 43.0*, TIM10 inh 8.4, tim23-1 inh 45.1, NALP1 inh 27.4, NALP3 yeast inh 25.9, PfHsp90 yeast 2 0.6 and tim10-1 confirm 42.0*.

Bioassay records as filed in PubChem BioAssay.
